Results reported in PubChem BioAssay AID504333 (National Center for Advancing Translational Sciences (NCATS), 2011).
Among all 360,000 compounds or so, about 16,000 (4.4%) were called active. Roughly 9% stayed inconclusive and do not appear here. The call rests on the fitted dose curve; in most records, active means well fitted inhibition curve with a large enough effect; inconclusive means small, poorly fitted or top-dose-only effect; inactive means no such curve, though single readings can be large or run the other way. The list comes from a sample in which actives are over-represented; it also holds similar structures and randomly drawn compounds. A call without a number means that no potency is given here.

target: Bromodomain adjacent to zinc finger domain protein 2B (Homo sapiens) (UniProt Q9UIF8); assay: qHTS Assay for Inhibitors of BAZ2B; conditions: AlphaScreen BAZ2B-H3K14Ac peptide displacement; series mostly up to 114 µM; further: nearly all actives have a fitted effect of over 60% in size
Sequence (Q9UIF8 whole entry, looked up, the tested form may be a part): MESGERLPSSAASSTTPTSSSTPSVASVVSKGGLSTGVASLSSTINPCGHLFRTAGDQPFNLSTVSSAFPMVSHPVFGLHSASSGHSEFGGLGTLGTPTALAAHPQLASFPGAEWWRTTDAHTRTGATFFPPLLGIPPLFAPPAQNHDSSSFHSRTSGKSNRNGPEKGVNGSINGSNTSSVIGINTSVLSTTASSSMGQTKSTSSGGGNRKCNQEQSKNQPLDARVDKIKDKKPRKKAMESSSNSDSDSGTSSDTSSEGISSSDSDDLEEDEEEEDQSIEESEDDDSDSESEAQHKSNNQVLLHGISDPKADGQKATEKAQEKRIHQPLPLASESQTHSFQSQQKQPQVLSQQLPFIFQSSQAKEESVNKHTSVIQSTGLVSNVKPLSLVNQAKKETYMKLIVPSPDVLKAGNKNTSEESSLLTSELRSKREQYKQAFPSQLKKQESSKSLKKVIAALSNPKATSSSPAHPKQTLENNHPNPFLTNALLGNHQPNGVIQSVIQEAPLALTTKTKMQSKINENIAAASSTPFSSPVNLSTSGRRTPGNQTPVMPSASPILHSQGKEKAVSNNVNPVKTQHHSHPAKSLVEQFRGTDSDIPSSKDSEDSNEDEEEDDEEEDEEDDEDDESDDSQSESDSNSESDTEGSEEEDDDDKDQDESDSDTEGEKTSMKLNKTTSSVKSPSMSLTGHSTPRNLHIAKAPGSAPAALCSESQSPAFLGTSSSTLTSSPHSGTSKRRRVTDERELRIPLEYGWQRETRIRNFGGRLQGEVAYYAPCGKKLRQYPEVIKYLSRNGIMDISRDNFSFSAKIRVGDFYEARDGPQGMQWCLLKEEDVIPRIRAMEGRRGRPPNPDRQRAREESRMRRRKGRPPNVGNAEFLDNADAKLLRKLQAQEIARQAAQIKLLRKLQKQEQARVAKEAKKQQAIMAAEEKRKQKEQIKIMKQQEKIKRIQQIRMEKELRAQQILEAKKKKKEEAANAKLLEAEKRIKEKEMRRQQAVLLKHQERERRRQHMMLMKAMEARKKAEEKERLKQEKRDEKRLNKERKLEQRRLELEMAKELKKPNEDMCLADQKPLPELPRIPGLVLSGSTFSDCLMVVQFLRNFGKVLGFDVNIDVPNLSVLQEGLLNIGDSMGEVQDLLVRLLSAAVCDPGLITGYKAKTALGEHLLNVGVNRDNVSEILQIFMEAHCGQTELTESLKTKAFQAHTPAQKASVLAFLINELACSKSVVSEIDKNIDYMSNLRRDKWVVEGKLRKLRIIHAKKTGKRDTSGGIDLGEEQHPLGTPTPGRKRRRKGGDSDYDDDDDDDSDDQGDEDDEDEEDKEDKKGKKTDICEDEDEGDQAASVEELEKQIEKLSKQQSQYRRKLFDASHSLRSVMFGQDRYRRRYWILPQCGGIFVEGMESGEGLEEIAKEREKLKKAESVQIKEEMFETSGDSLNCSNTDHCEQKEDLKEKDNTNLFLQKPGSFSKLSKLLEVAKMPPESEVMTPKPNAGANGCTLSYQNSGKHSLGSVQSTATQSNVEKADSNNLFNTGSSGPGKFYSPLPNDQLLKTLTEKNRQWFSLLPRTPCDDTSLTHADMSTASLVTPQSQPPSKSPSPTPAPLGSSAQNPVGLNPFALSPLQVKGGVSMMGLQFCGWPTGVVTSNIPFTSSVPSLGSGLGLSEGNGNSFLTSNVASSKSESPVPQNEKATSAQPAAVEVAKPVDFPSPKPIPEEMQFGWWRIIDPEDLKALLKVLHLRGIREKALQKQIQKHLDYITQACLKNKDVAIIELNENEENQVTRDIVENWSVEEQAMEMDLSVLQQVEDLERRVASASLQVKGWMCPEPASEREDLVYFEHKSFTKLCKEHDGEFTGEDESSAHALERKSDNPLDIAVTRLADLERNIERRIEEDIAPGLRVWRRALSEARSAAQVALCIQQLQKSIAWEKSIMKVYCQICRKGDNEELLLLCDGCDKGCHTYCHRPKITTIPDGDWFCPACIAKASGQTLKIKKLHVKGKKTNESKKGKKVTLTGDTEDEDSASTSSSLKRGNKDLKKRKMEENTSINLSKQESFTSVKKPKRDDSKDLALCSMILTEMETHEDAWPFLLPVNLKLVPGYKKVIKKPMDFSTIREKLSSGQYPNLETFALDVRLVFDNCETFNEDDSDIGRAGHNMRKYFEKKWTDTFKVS
Source text: BAZ2B (bromodomain adjacent to zinc finger domain, 2B) belongs to a family of ubiquitously expressed bromodomain containing proteins, which biological function has not yet been elucidated. […] The interaction of BAZ2B with ISWI mediated by the BAZ1 motif has recently been described. […] The protocol is based on the AlphaScreen (PerkinElmer) displacement assay developed by NCGC [5], but uses the peptide ligand Biot-H3K14Ac, a high affinity binding partner for BAZ2B, in an AlphaScreen format. Although AlphaScreen has significant advantages with its utility in a variety of epigenetic target assays, the primary screening data provided in this deposition should be used with caution due to the prevalence of screening artifacts. The top compound concentration tested was 110uM in this assay, which increases number of actives and potential artifacts. An AlphaScreen counterscreen is highly recommended to be run against any putative actives to eliminate non-specific artifacts. Alternatively, one can use other AlphaScreen assays in PubChem to filter out promiscuous hits. Eberharter, A. et al. ACF1 improves the effectiveness of nucleosome mobilization by ISWI through PHD-histone contacts. The EMBO journal 23, 4029-4039. 2004. PMID: 15457208 [2] Jones, M.H. et al. A novel family of bromodomain genes. Genomics 63, 40-45. 2000. PMID: 10662543 [3] Yasgar, et al. Compound Management for Quantitative High-Throughput Screening. JALA. 2008 Apr;13(2):79-89. PMID: 18496600 [4] Inglese, et al. Quantitative high-throughput screening: a titration-based approach that efficiently identifies biological activities in large chemical libraries. Proc Natl Acad Sci. 1;103(31):11473-8. 2006. PMID: 16864780 [5] Quinn et al. A chemiluminescence-based method for identification of histone lysine methyltransferase inhibitors. Mol Biosyst 6(5): 782-8. 2010. PMID: 20567762 [6] Baell,Holloway. New substructure filters for removal of pan assay interference compounds (PAINS) from screening libraries and for their exclusion in bioassays. J Med Chem. 53(7):2719-40. 2010. PMID: 20131845 NIH Molecular Libraries Probe Production Network [MLPCN] NIH Chemical Genomics Center [NCGC] Structural Genomics Consortium (SGC) NIH Grant: 5U54 MH084681-02
To each well of a 1,536w plate, 2ul of BAZ2B protein (final 50nM) and 1ul biotinylated histone peptide acetylated at Lys14 [b-H3(5-23)K14Ac] (final 50nM) were added in 1x PBS buffer, pH 7.4, containing 0.01% Tween-20, using a nanoliter dispenser. Formation of a protein-peptide complex proceeded at room temperature for 30 min. A Kalypsys pin-tool was employed to transfer 23 nL of library compound solution in DMSO to each well. Following a 30 min incubation of the protein-peptide complex with compounds at room temperature, a mixture of 40 ug/mL each streptavidin-coated donor and nickel chelate acceptor AlphaScreen beads (final 10 ug/mL) were added in a 1ul dispense for a final volume of 4ul. A brief centrifugation followed (1000rpm, 1 min) and were then incubated protected from the light for 20 min at room temperature. Plates were read on an EnVision multilabel plate reader using the 1,536 plate HTS AlphaScreen aperture (excitation time 80 ms, measurement time 240 ms).
Potency means the concentration at half of the fitted maximal effect.

| SMILES | Potency |
| --- | --- |
| C/C(=N\N1CCN(Cc2ccc(C)cc2)CC1)c1ccco1 | inactive |
| CN(C)c1ccc(/C=C/C(=O)c2ccc(C(C)(C)C)cc2)cc1[N+](=O)[O-] | 8.91 µM (active) |
| CCN(CC)c1ccc(NC(=O)Cn2nc3c(cc2=O)CCCC3)c(C)c1 | inactive |
| CCOC(=O)C1CCCN(C(=O)c2ccc(-n3ccc4ccccc43)s2)C1 (stereo not given) | inactive |
| Cc1ccc(Cl)cc1-n1ncc2c(N3CCC(C(N)=O)CC3)ncnc21 | inactive |
| C[N+]1(CCNC(=O)/C=N/O)CCCCC1 | 79.4 µM (active) |
| C=CCNc1scc(-c2ccccc2)[n+]1CC=C | 10 µM (active) |
| CC1CCN(S(=O)(=O)c2ccc3c(c2)N(CC(=O)NCc2ccccc2Cl)C(=O)CO3)CC1 | inactive |
| COc1ccccc1C1=Nc2cccc3cccc(c23)N1 | 39.8 µM (active) |
| CCn1c2ccccc2c2cc(NC(=O)COc3ccc(C)cc3C)ccc21 | inactive |
| CC(=O)c1cc(-c2ccccc2)n(CC(=O)NC2CCCCC2)c1C | inactive |
| CCc1ccccc1NC(=O)Cc1ccc(NC(=O)N2CCCCc3ccccc32)cc1 | inactive |
| O=C(NCc1cccc(CNC(=O)Nc2cccc(O)c2)c1)Nc1cccc(O)c1 | inactive |
| CC(C)c1ccc(S(=O)(=O)Nc2ccc(O)c(Sc3nc4ccccc4s3)c2)cc1 | 25.1 µM (active) |
| CC1CCC2CCCCC2N1C(=O)c1cc([N+](=O)[O-])cc([N+](=O)[O-])c1 (stereo not given) | 50.1 µM (active) |
| Cc1ccc(Cl)cc1NC(=O)/C(C#N)=C\c1cn(Cc2ccc(F)cc2)c2ccccc12 | inactive |
| COc1ccc(OC)c(NC(=O)CSC2=Nc3ccccc3C3=NC(CC(=O)NCc4ccc(F)cc4)C(=O)N23)c1 (stereo not given) | inactive |
| S=C(c1ccc(-c2ccccc2)o1)N1CCCCC1 | 35.5 µM (active) |
| O=C(NCCN1C(=O)C2C3C=CC(C3)C2C1=O)Nc1ccccn1 (stereo not given) | inactive |
| CCOc1ccc(N(Cc2ccccc2)C(=O)c2nc(S(C)(=O)=O)ncc2Cl)cc1 | inactive |
| COc1ccc(Cl)cc1NC(=O)CN(C)C(=O)c1cc2ccccc2cc1OC | inactive |
| CN(C)CCCn1c(SCc2ccc(Cl)cc2)nnc1-c1ccncc1 | 56.2 µM (active) |
| CN(C)[C@@H]1C(=O)C(C(N)=O)=C(O)[C@@]2(O)C(=O)C3=C(O)c4c(O)ccc(Cl)c4[C@@H](O)[C@H]3C[C@@H]12 | 10 µM (active) |
| CC(C)c1ccc(Nc2ncccc2C#N)cc1 | inactive |
| Cc1cc(Nc2ccccc2)n(C(=O)c2ccc(N)cc2)n1 | inactive |

| SMILES | Potency |
| --- | --- |
| Cc1ccc(/C=N/NC(=O)C2=NNC(c3ccccc3)(c3ccccc3)C2)c(O)c1 | inactive |
| CC(C)Sc1oc(-c2cccs2)nc1S(=O)(=O)c1ccc(Cl)cc1 | inactive |
| CCOc1ccccc1NC(=O)Cn1c2ncccc2c(=O)n1-c1ccc(C)c(C)c1 | inactive |
| CCOC(=O)c1ccc(NC(=O)c2ncn(-c3ccccc3)n2)cc1 | inactive |
| Cc1nn2c(=O)cc(COC(=O)c3cccc(NC(=O)COc4ccccc4Cl)c3)nc2s1 | inactive |
| O=C(Nc1nnc(C2=COCCO2)o1)c1ccc([N+](=O)[O-])s1 | 79.4 µM (active) |
| O=C(N/N=C/c1cccnc1)c1cc2ccccc2cc1O | inactive |
| S=C(NCCc1ccccc1)NCc1ccccc1Cl | inactive |
| Cc1ccc(NC(=O)CCC(=O)N/N=C/c2ccco2)c(C)c1 | inactive |
| Cc1nc2ccn(Cc3cccs3)c(=O)c2cc1C(=O)NCc1ccc(Cl)cc1 | inactive |
| COc1cc(OC)cc(C(=O)NCCSCc2ccco2)c1 | inactive |
| CCOCCc1nn2c(=O)cc(COC(=O)CNC(=O)c3ccc(C(C)(C)C)cc3)nc2s1 | inactive |
| CSc1ccc(/C=N/NC(=O)c2cccc(Cl)c2)cc1 | inactive |
| CCCN(CCC)C(=O)C(Cc1ccccc1)NS(=O)(=O)c1ccc2c(c1)c(=O)n(C)c(=O)n2C (stereo not given) | inactive |
| Cc1nc2c(c(=O)n1Cc1ccco1)c1nc3ccccc3nc1n2Cc1ccccc1 | 56.2 µM (active) |
| Cc1cccc(NC(=O)c2ccc(F)c(S(=O)(=O)N(C)C3CCCCC3)c2)c1 | inactive |
| O=C(CCc1ccccc1)Nc1nn[nH]n1 | 70.8 µM (active) |
| CC(C)CCN(C(=O)Nc1ccc(Cl)c(Cl)c1)C(C)c1cccs1 (stereo not given) | inactive |
| CC(C)Cc1nnc(NC(=O)CCc2ccccc2)s1 | inactive |
| CCN(CC)c1nn2c(=O)c(C(=O)NCCc3ccccc3)cnc2s1 | inactive |
| CN(C(=O)c1ccc2c(c1)N(Cc1cccc(Cl)c1)C(=O)c1ccccc1S2=O)C1CCCCC1 (stereo not given) | inactive |
| Cc1cccn2c(=O)c3cc(C(=O)NC(C)c4ccccc4)c(=N)n(CCCO)c3nc12 (stereo not given) | inactive |
| Cc1cc(C)c(NC(=O)CN2C(=O)c3cccnc3Oc3ccc(Cl)cc32)c(C)c1 | inactive |
| O=C(Nc1ccc2nc(SCC(=O)N3CCCc4ccccc43)sc2c1)c1ccc(F)cc1 | inactive |
| COc1ccc(C2NC(=O)c3ccccc3N2)cc1 (stereo not given) | inactive |
